Screening data deposited in PubChem by National Center for Advancing Translational Sciences (NCATS).
A selection: hits, their analogues and other compounds. The true share with any hit is near 7.3%.
Vaccinia mCherry = inhibitors of vaccinia virus infection (mCherry reporter signal); Vaccinia virus mCherry reporter infection, fluorescence; Potency, µM (highest dose often 36.5 µM), for the others: at the highest dose activity change, negative = inhibition, most hits filed as inhibitors; 310,000 compounds, 0.63% hits; AID 720579; calls by dose curve; tested in A549 cells; further: potency means the concentration at half of the fitted maximal effect; nearly all actives have a fitted effect of over 35% in size
HCV inh = inhibitors of hepatitis C virus infection; Huh7.5.1 HCVcc-Cre infection, luciferase reporter, 44 h; Potency, µM (top dose mostly 41.8 µM), for inactives: at the highest dose activity change, negative = inhibition, hits mostly inhibitors; 340,000 compounds, 3.4% hits; AID 651820; active means well fitted inhibition curve with a large enough effect; inconclusive means small, poorly fitted or top-dose-only effect, or another doubt; inactive means no such curve, though single readings can be large or run the other way; further: potency means the concentration at half of the fitted maximal effect
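Infectious HCV cell culture screen: compound-treated cells (1,000/well, pre-plated 4 h) are infected with HCVcc-Cre at roughly 0.5 moi and grown 44 h. Infection is quantified by luciferase signal after 15 min substrate incubation at room temperature.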
HCMV inh = inhibitors of human cytomegalovirus; HFF cells, HCMV-luciferase reporter, 72 h; active compounds read low; activity change, negative = inhibition, % at 57.5 µM; AID 1259415; 410,000 compounds, 4.5% hits; in the data active means activity change below about -60%; inconclusive means no clear call, values can overlap the other calls; inactive means above about -39%
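HFF cells seeded 16 h at 37C, treated with compounds, infected with luciferase-reporter HCMV at MOI 1 PFU/cell; luciferase read at 72 h post infection, normalized to buffer-only and Salinomycin controls.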
Vaccinia Venus = inhibitors of vaccinia virus (Venus reporter); 330,000 compounds, 0.46% hits; AID 720580; Vaccinia virus Venus reporter expression, fluorescence; Potency, µM (highest dose often 36.5 µM), for the others: top-dose activity change, negative = inhibition, most hits filed as inhibitors; calls by dose curve; tested in A549 cells; further: potency means the concentration at half of the fitted maximal effect; nearly all actives have a fitted effect of over 30% in size
FMDV antiviral = foot and mouth disease virus antiviral activity; FMDV antiviral cell-based qHTS; Potency, µM (titrated, usually from 57.9 µM), without a hit: at the top dose activity change, negative = inhibition, actives largely listed as inhibitors; 410,000 compounds, 1.2% hits; calls by dose curve; tested in HEK293T cells; further: read-out not given here; potency means the concentration at half of the fitted maximal effect; nearly all actives have a fitted effect of over 45% in size
Active calls of the source: *; i = inactive; ? = inconclusive; / = no result given; ! = not active in a repeat. On the % scale 0 is the no-effect control and ±100 the full control effect.

SMILES | Vaccinia mCherry | HCV inh | HCMV inh | Vaccinia Venus | FMDV antiviral
O=C(Cc1ccccc1)Nc1sc2c(c1C(=O)Nc1ccc(Br)cc1)CCCC2 | i | / | ? | -19% | 1%
CCOC(=O)Cc1ccc(NC(=O)n2ncc3c(C)cccc32)cc1 | -10% | / | -74* | -10% | 21%
COc1ccc(Oc2cn[nH]c2-c2ccc(O)cc2O)cc1 | / | -28% | -33 | -21% | ?
CC(CNC(=O)[C@@H](Cc1ccccc1)NC(=O)[C@H]1O[C@@H](n2cnc3c(=O)[nH]c(N)nc32)[C@H](O)[C@@H]1O)c1ccccc1 (some centres not stated) | / | / | -23 | / | /
COC(=O)Oc1ccc(/C=N/NC(=O)CSCc2ccc(Cl)cc2)cc1OC | -22% | ? | -60* | -23% | ?
COc1ccc(C(=O)Cn2c(C(C)=O)nc3ccccc32)cc1 | i | ? | -64* | -21% | 5%
Cc1nc2cc(-c3ccc(Cl)cc3)nn2c(NCCN(C)C)c1C | ? | 18µM* | 30 | -20% | 13%
Cc1cccc(NC(=O)Cc2nc(-c3c[nH]c(C(=O)N4CCCC4)c3)cs2)c1 | -29% | ? | 7 | -19% | 35µM*
COc1ccc(N)c2c1C(=O)c1ccccc1C2=O | 77% | ? | 27 | 95% | -6%
COc1ccccc1NC(=O)CSc1c2c(nc3ccccc13)CCC2 | -27% | -8% | -38 | ? | ?
CCN1CCN(C(=O)c2ccc(CNS(=O)(=O)c3cccc(OC)c3)cc2)CC1 | -18% | 17% | 4 | -8% | -6%
Cc1ccc2nc(NC(=O)c3ccc(S(=O)(=O)N4CCCc5ccccc54)cc3)sc2c1 | -22% | ? | -90*! | -16% | ?
Cc1nn2c(=O)cc(COc3ccc(/C=C(\C#N)C(=O)Nc4ccc(F)cc4)cc3)nc2s1 | -1% | / | 2 | 9% | 0%
CC(C)[n+]1ccn(C2=C([O-])c3ccccc3C(=O)/C2=N\S(=O)(=O)c2ccccc2)c1 | ? | ? | -87* | ? | ?
Cc1ccc(SC[C@H](Cc2ccccc2)N2CC[C@@H](C(C)(C)C)CCC2=O)cc1 | i | / | / | -8% | /
COc1ccc(-c2nc(CSc3nnc(C)n4c3cc3sccc34)c(C)o2)cc1 | -5% | / | 33 | -3% | 10%
COc1cccc(-c2ccc(NC(=O)C3CCCN(Cc4cnn(C)c4C)C3)cc2)c1 (configuration not stated) | / | ? | 0 | / | -4%
Cc1cccc(NC(=O)Cn2c(=O)n(CCc3ccccc3)c(=O)c3sc4ccccc4c32)c1 | -27% | / | -1 | -26% | 2%
CN(N)c1nc(-c2ccccc2)cc(-c2ccccc2)n1 | i | ? | ? | -10% | -24%
CC(Nc1ccccc1N1CCCCC1)C(=O)N1CCc2ccccc21 (configuration not stated) | -3% | -23% | -70* | -16% | ?
CCc1nn2c(=O)c(S(=O)(=O)Nc3ccc(C)c(C)c3)c(C)nc2s1 | -29% | / | -88* | -24% | -1%
CN(Cc1cccs1)C(=O)c1ccc(S(=O)(=O)N2CCCCC2)cc1 | / | -2% | 0 | / | -16%
Cn1cccc1-c1nc2ccc(NC(=O)c3ccc([N+](=O)[O-])cc3)cc2[nH]1 | 13% | ? | 26 | -1% | -17%
Cc1no[n+]([O-])c1COc1ccccc1/C=N/n1nnnc1N | ? | ? | -75* | ? | -19%
Clc1ccccc1CN1CCc2nc(N3CCN(c4ncccn4)CC3)ncc2C1 | -13% | / | -29 | -26% | 32µM*
SMILES | Vaccinia mCherry | HCV inh | HCMV inh | Vaccinia Venus | FMDV antiviral
CCOc1ccc(S(=O)(=O)Nc2ccc(C(=O)N3CCCC3)cc2)cc1 | / | 4% | 22 | / | 24%
CCOc1cccc(CNCCO)c1OCc1ccc(Cl)cc1 | -6% | ? | ? | -14% | ?
O=C(NNC(=S)Nc1ccc(C(=O)O)c(O)c1)c1ccncc1 | ? | 9% | 0 | 0% | 13µM*
O=C(NC(C(=O)N/N=C/c1cccc2ccccc12)c1n[nH]c(=O)c2ccccc12)c1ccccc1 (configuration not stated) | / | 22µM* | -4 | ? | -24%
Cc1oc(-c2ccccc2NC(=O)c2ccsc2)nc1CN(C)CC1CC=CCC1 (configuration not stated) | -8% | / | / | 8% | -13%
O=C(c1ccc(Nc2nccc(-c3cc4ccccc4s3)n2)cc1)N1CCC(N2CCCC2)CC1 | / | / | / | / | -27%
CCCOC(=O)c1cccc(Nc2nc(-c3cccnc3)nc3ccccc23)c1 | ? | ? | 134 | ? | 25µM*
CC(C)(C)c1ccc(-n2nc(C#N)c(Cl)cc2=O)cc1 | ? | ? | -101* | 10µM* | 13µM*
Cc1ccc(Cl)cc1N1CCN(CCCNc2ncnc3onc(-c4ccc(F)cc4)c23)CC1 | -28% | / | -3 | -27% | ?
NNC(=O)c1[nH]c2ccc(Br)cc2c1-c1ccccc1 | ? | 4% | -96* | ? | -24%
Cc1ccc(NC(=S)NCc2ccccc2)cc1[N+](=O)[O-] | ? | -23% | -96* | -23% | 19%
Cc1cccc(C2=CC(=O)CC(C)(C)C2=O)c1 | / | / | -26 | / | /
COc1ccccc1C(=O)NCCC(=O)N1CCN(c2ccccc2Cl)CC1 | -14% | 22% | 3 | ? | ?
COc1ccc(NC(=S)NCc2ccc(F)cc2)cc1 | / | -3% | -64* | / | 42%
O=C(NCC1(c2ccccc2)CCCC1)C(=O)Nc1cccc(Br)c1 | -9% | / | 9 | -5% | -20%
O=C(O)c1nn(CCOc2cccc(Cl)c2)c(=O)c2ccccc12 | -3% | 2% | 81 | -14% | -10%
Cc1cc(C)c2nc(NCCCNC(=S)NCCCN(C)C)c(C#N)cc2c1 | / | 11µM* | -7 | / | ?
O=C(C[n+]1c(Cl)cc(Cl)c2ccccc21)c1ccccc1 | -15% | / | / | -8% | /
CCCN(CC(=O)Nc1ccccc1C)C(=O)C1CC(=O)N(Cc2ccccc2)C1 (configuration not stated) | -15% | -3% | -98* | -14% | 16%
COc1ccc(Oc2cnc3ccccc3n2)cc1 | i | -20% | -63* | -2% | 42%
Cc1cccc(CC(Cc2nc3ccccc3[nH]2)c2nc3ccccc3[nH]2)c1 (configuration not stated) | / | ? | -83* | ? | ?
S=C(NCCCc1ccccc1)NCc1ccccc1 | -2% | -14% | -83* | -5% | 28%
Cc1ccc2occ(/C=N/NC(=O)c3ccc(Cl)cc3)c(=O)c2c1 | -16% | -2% | -65* | -3% | -17%
CCC(Cc1ccccc1)NC(=O)Cn1ncc2c3ccccc3n(Cc3ccccc3)c2c1=O (configuration not stated) | ? | / | -99* | -16% | 0%
CCCNC(=O)CCC(=O)N1Cc2cccc(OC)c2Oc2ncccc21 | -13% | / | -4 | -10% | -19%
CCN1CCN(CCCNC(=O)c2ccc3c(=O)n(CCc4ccccc4)c(=O)[nH]c3c2)CC1 | 6% | 10µM* | 33 | -3% | -6%
